Assay outcomes deposited in PubChem by National Center for Advancing Translational Sciences (NCATS).
Most compounds without a hit are left out; they make up all but 4.6% or so of the library.
MARV entry inh: qHTS for inhibitors of binding or entry into cells for Marburg Virus; Potency, µM (top dose mostly 37.8 µM), for inactives: top-dose activity change, negative = inhibition, hits mostly inhibitors; Marburg virus pseudotyped entry inhibition, cell reporter; 300,000 tested, 1.8% active; AID 540276, 2011; calls by dose curve; tested in HEK293 cells
LASV entry inh: qHTS for Inhibitors of binding or entry into cells for Lassa Virus. Lassa virus pseudotype entry inhibition, cell reporter. Potency, µM (top dose mostly 37.9 µM), without a hit: top-dose activity change, negative = inhibition, actives largely listed as inhibitors. 300,000 tested, 1.2% active; calls by dose curve; tested in HEK293 cells; note: nearly all actives have a fitted effect of over 50% in size
HCV inhibitor: qHTS Assay for Inhibitors of Hepatitis C Virus (HCV). Huh7.5.1 HCVcc-Cre infection, luciferase reporter, 44 h. Potency, µM (series often up to 41.8 µM), without a hit: top-dose activity change, negative = inhibition, hits mostly inhibitors. 340,000 tested, 3.4% active; active = well fitted inhibition curve with a large enough effect; inconclusive = small, poorly fitted or top-dose-only effect, or another doubt; inactive = no such curve, though single readings can be large or run the other way
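Cells (1,000/well) were plated 4 h before compound, then infected with HCVcc-Cre virus (~0.5 moi). After 44 h further culture, infection was read as luciferase luminescence following a 15 min substrate incubation at room temperature.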
Vaccinia mCherry: qHTS for Stage-Specific Inhibitors of Vaccinia Orthopoxvirus: mCherry Reporter Primary qHTS. 310,000 tested, 0.63% active. Vaccinia virus mCherry reporter infection, fluorescence. AID 720579, 2013. Potency, µM (titrated, usually from 36.5 µM), without a hit: top-dose activity change, negative = inhibition, usual class: inhibitors; calls by dose curve; tested in A549 cells; note: nearly all actives have a fitted effect of over 35% in size
Vaccinia Venus: qHTS for Stage-Specific Inhibitors of Vaccinia Orthopoxvirus: Venus Reporter Primary qHTS. 330,000 tested, 0.46% active. AID 720580, 2013. Vaccinia virus Venus reporter expression, fluorescence. Potency, µM (doses to about 36.5 µM), inactives show top-dose activity change, negative = inhibition, usual class: inhibitors; calls by dose curve; tested in A549 cells; note: nearly all actives have a fitted effect of over 30% in size
* = called active by the depositor; i = inactive; ? = inconclusive; . = no result shown; [ ] = dose if it differs, or a comment. % is set by controls: 0 for no effect and ±100 for the full control effect; potency is the fitted concentration of half-maximal effect.

SMILES | MARV entry inh | LASV entry inh | HCV inhibitor | Vaccinia mCherry | Vaccinia Venus
COc1cc([N+](=O)[O-])cc(/C=N/NC(=O)C(C)Nc2cccc(C)c2)c1O (stereo not drawn) | -19% | 7% | 0% | -23% | -10%
Oc1ccc(F)c2cccnc12 | ? | 20% | ? | -6% | -16%
FC(F)(F)c1cc(-c2ccc3c(c2)OCO3)nc(NCc2ccco2)n1 | ? | -16% | 6.3µM* | . | .
COC[C@H]1O[C@]2(c3ccccc3)CO[C@@H]1[C@@H](C=Cc1ccccc1)C2 | 26%[14.2 µM] | ? | . | . | .
Cc1[nH]c2ccc(F)cc2c(=O)c1SC(F)(F)[C@@H](F)C(F)(F)F | -14% | . | . | . | .
Cc1cc(C)nc(SCC(=O)Nc2ccc(S(=O)(=O)NC(C)(C)C)cc2)n1 | ? | -23% | 11µM* | . | .
CO[C@H]1[C@H](NC(=O)C(C)C)c2ccccc2C12CCN(Cc1c(C)nn(C)c1Cl)CC2 | . | . | . | -8% | 2%
COc1ccc(NC(=O)Cn2ncc(Cl)c(Cl)c2=O)cc1S(=O)(=O)N1CCOCC1 | ? | ? | 8.9µM* | -2% | -15%
Cc1cc(C)nc(NC(=NCCc2c[nH]c3ccccc23)NC(=O)Nc2ccccc2)n1 | 15µM* | ? | ? | ? | ?
CCOc1ccc(CCNC(=O)CCn2ccc3cc(S(=O)(=O)N4CCCC4)ccc32)cc1 | . | . | 13µM* | . | .
CCOc1nc(-c2ccccc2)ccc1-c1noc(COC)n1 | 16% | ? | 10µM* | . | .
CC(C)(C)c1ccc(NC(=O)COC(=O)c2ccc(NS(=O)(=O)c3ccc(F)c(F)c3)cc2)cc1 | ? | 13µM* | 0% | -1% | ?
Cc1c(C(C)NC(=O)c2cc(COc3cccc4cnccc34)on2)cnn1C (stereo not drawn) | . | . | 7.1µM* | . | .
CCNc1nc2c(c(=O)n(C)c(=O)n2C)n1Cc1ccc(F)cc1 | . | ? | . | -8% | -17%
CN1CCC(C2(O)c3ccccc3CCc3ccccc32)CC1 | 18µM* | -2% | 7% | -3% | -8%
Cc1cc2c(c(=O)n1Cc1ccccc1)[C@H]1O[C@](CCCCN3C(=O)c4ccccc4C3=O)(Cc3cc(C#N)ccc31)O2 | 8%[14.2 µM] | . | . | . | .
COc1cc(CNc2ccc(N3CCCC3)cc2)ccc1OCc1ccccc1 | ? | -27% | ? | -13% | 2%
COCc1nc(-c2ccc(-c3ccccc3)nc2OC)no1 | 14% | 9% | 14µM* | -19% | -9%
COc1ccc2oc(-c3ccccc3)c(C(=O)N(C)C)c2c1 | . | . | -16% | . | .
CC1CC2C(C(O)C[C@]3(C)C2CC[C@]3(O)C(=O)CO)[C@]2(C)C=CC(=O)C=C12 (stereo partly drawn) | . | . | . | -16% | -8%
O=C(NCc1cccnc1)/C(=C/c1ccc(-c2ccc(Cl)cc2)o1)S(=O)(=O)c1ccccc1 | ? | 18µM* | 7.9µM* | . | .
COc1ccc2cc(/C=C3\SC(=S)NC3=O)c(N3CCOCC3)nc2c1 | 11µM* | ? | ? | -3% | -11%
COc1cc(/C=C/c2nc(C#N)c(NCCc3ccccc3)o2)cc(OC)c1OC | ? | ? | . | -16% | -21%
COc1ccc(Nc2nc(-c3ccccc3F)nc3ccccc23)cc1OC | . | ? | 25µM* | -22% | -15%
CCN(CC)CCNC(=O)c1[nH]c2ccccc2c1Sc1ccc(Cl)cc1 | -7%[46.1 µM] | 9%[46.1 µM] | . | -12% | -24%
SMILES | MARV entry inh | LASV entry inh | HCV inhibitor | Vaccinia mCherry | Vaccinia Venus
CC(CCN1CCCc2nc(C)c(C)cc21)=NO[C@H](C)c1cn([C@H](CO)Cc2ccccc2)nn1 | -41%[14.2 µM] | . | . | . | .
O=C(NCCSc1ccccc1)c1ccccc1 | ? | ? | 9% | i | -2%
Cc1cc(OC2CCCCC2)nc(NCc2ccccc2)n1 | -4%[14.2 µM] | -4% | 8% | -8% | -3%
CCOC(=O)N1CCC(NC(=O)C2CCCN(Cc3nc(-c4cccc(Cl)c4)oc3C)C2)CC1 (stereo not drawn) | . | . | 5.6µM* | ? | ?
O=c1c2ccccc2nc(/C=C\c2ccccc2[N+](=O)[O-])n1-c1ccccc1O | ? | 7.9µM* | -14% | ? | ?
Nc1nc(C2CC2)c(Sc2sc(N)nc2C2CC2)s1 | ? | 2.5µM* | -7% | . | ?
CC(C)(c1ccccc1)c1ccc(OCCCN2CCNCC2)cc1 | ? | ? | 8.9µM* | -18% | 0%
COc1cc(C(=O)NNC(=O)c2ccc3c(c2)OCCO3)cc(OC)c1OC | -6% | ? | -2% | i | -7%
O=C(Nc1ccc(N2CCCCC2)cc1)c1ccc2ccccc2n1 | . | . | 10µM* | . | .
CCN(CC)S(=O)(=O)c1ccc(C(=O)Nc2cc3oc4ccccc4c3cc2OC)cc1 | -7% | ? | 1% | i | -8%
Cc1cc(/C=N/Nc2nc(N3CCOCC3)nc(N3CCOCC3)n2)c(C)n1-c1ccccc1 | ? | ? | ? | 1% | -6%
Cc1ccc(CNC(=O)CSc2ccc(-c3ccccn3)nn2)cc1 | ? | ? | -5% | 7.1µM* | ?
COc1ccc(-c2cc(=O)oc3c(O)c(O)ccc23)cc1 | ? | -4% | -9% | 11µM* | ?
COc1cc(OC)cc(-c2sc3ccc(OC)cc3c2C#CC2(N)CCCCC2)c1 | . | . | -24% | ? | ?
CO[C@H]1[C@H](NC(=O)c2cccs2)c2ccccc2C12CCN(Cc1cccn1-c1cccnc1)CC2 | . | . | . | -9% | -4%
COC(=O)c1cc(NC(=O)Nc2cccc(Cl)c2)ccc1Cl | ? | ? | 10µM* | ? | ?
COc1cccc(C(=O)Nc2ccccc2C(=O)OCc2cc(=O)n3c4c(sc3n2)CCCC4)c1 | . | 3%[46.1 µM] | . | -23% | -12%
C=CCOC(=O)C(C(C)=O)[C@@H](NC(=O)OC)c1cccs1 (stereo partly drawn) | -6%[14.2 µM] | . | . | . | .
O=C(c1ccc(Cn2cc(Cl)c([N+](=O)[O-])n2)cc1)N1CCN(Cc2ccccc2)CC1 | . | . | 11µM* | . | .
Cc1cc(C)cc(N/C(N)=N/c2nc(C)cc(C)n2)c1 | ? | 21µM* | -66% | -25% | ?
CC(C1CC1)N(Cc1ccccc1)C(=O)NC(=O)c1ccc(F)cc1 (stereo not drawn) | 5% | 11µM* | -2% | -3% | -26%
Cc1cc(C(=O)N/N=C/c2cc(N=Nc3ccccc3)ccc2O)n[nH]1 | 0.5µM* | 11µM* | 22µM* | ? | ?
Cc1cc(C)c(S(=O)(=O)N2CCCCC2CCNC(=O)C(=O)NC2CC2)c(C)c1 (stereo not drawn) | ? | 0.89µM* | 7% | ? | 24%
Fc1ccc(-c2nc(-c3c[nH]c4ccccc34)cs2)cc1 | . | . | . | i | -13%
Cc1ccccc1NS(=O)(=O)c1ccc(S(=O)(=O)N2CCCC2)cc1 | . | . | . | -1% | -8%
O=C(c1cccc(S(=O)(=O)N2CCc3ccccc32)c1)N1CCCC(C(F)(F)F)C1 (stereo not drawn) | -1% | -13% | 11µM* | -8% | -2%
